Compound activity as filed in PubChem.
CYP2C19 activ: increases human CYP2C19 enzyme activity | AID 1025 | 96,000 tested, under 10 active | recombinant CYP2C19, luciferin-H EGE luminescence; active compounds read high; 0 = fully inhibited enzyme, 1 = untreated enzyme | activation factor at 5 µM;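 active = activation factor of at least 2 at 5 µM in the primary screen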;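 note: 0 = wells with 2.5 mM tranylcypromine and 1 = vehicle-only wells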
CYP2C9 activ: CYP2C9 (human) activation; P11712; recombinant CYP2C9, luciferin-H conversion, luminescence; active compounds read high; factor 1 = untreated enzyme, 0 = blocked; activation factor at 5 µM; actives 1.4% (n = 96,000);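 active = activation factor of 2 or more for CYP2C9 at a 5 µM dose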;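 note: 0 = sulfaphenazole-blocked wells and 1 = vehicle-only wells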
Target sequence (P11712 whole entry, looked up): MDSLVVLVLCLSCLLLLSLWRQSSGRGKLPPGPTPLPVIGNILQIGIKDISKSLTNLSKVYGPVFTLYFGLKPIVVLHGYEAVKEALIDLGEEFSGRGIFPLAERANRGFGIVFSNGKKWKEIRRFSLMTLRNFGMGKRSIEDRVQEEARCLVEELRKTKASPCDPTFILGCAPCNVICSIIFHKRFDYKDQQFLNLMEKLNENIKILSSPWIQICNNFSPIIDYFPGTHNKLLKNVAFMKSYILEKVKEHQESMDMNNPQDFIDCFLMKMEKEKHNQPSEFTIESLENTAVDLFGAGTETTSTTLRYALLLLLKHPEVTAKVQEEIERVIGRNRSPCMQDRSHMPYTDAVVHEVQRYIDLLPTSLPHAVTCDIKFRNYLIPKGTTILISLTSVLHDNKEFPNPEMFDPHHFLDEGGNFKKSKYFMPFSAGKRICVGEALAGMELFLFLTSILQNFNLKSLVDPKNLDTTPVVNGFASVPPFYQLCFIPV
CYP2C9 inh: blocks human cytochrome P450 2C9. P11712. CYP2C9 Supersomes, luciferin-H conversion, luminescence. inhibition, % at 5 µM. actives 20% (n = 96,000). AID 777;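 active = blocking of liver enzyme CYP2C9 beyond about 50% at 5 µM, limit read from the data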
CYP2C19 inh: inhibitors of human CYP2C19; CYP2C19 Supersomes, luciferin-H EGE luminescence, 30 min; inhibition, % at 5 µM; AID 778; actives 21% (n = 96,000);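 active = CYP2C19 inhibition above a set limit at 5 µM in the primary screen, cut at about 50% in these data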;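 note: plate controls were negative control wells for no effect and 2.5 mM tranylcypromine positive control for full effect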
sEH inh: soluble epoxide hydrolase (human) inhibition; P34913; inhibition, % at 2 µM; actives 0.34% (n = 91,000); AID 707; recombinant human sEH enzymatic activity assay; in the data active = inhibition above about 80%
sEH activator: increases human soluble epoxide hydrolase activity; activation, % at 2 µM; purified human sEH enzymatic activity, activator screen; actives 0.04% (n = 91,000); P34913; in the data active = activation above about 37%
The depositor's hits bear a star; / = no result shown. The list is not random: actives were taken first. Their share in the collection is about 27%.

SMILES | CYP2C19 activ | CYP2C9 activ | CYP2C9 inh | CYP2C19 inh | sEH inh | sEH activator
COc1ccc(/C=N/NC(=O)CCCOc2ccc(Cl)cc2Cl)cc1[N+](=O)[O-] | 0.1 | 0.3 | 70* | 86* | 34 | -30
CCOc1ccccc1C1CC(c2ccc(F)cc2)Nc2nc(N)nn21 (stereo unspecified) | 0.3 | 0.8 | 24 | 65* | -9 | 11
c1ccc(-c2ccc(C3=Nn4c(Cn5nnc6ccccc65)nnc4SC3)cc2)cc1 | 1 | 0.8 | 16 | -3 | 7 | -7
O=C(CN1C(=O)CC(c2ccco2)Sc2ccccc21)NCc1ccc2c(c1)OCO2 (stereo unspecified) | 0.1 | 0.1 | 86* | 94* | -8 | 5
Cc1ccc(C2=[N+]([O-])C3(CCCCC/C3=N\NC(N)=S)N(O)C2(C)C)o1 (stereo unspecified) | 0.9 | 0.3 | 74* | 13 | 5 | -2
CCCC(=O)Oc1ccccc1C1SCc2cc(C)c(C)cc2CS1 | 1 | 0.9 | 10 | -4 | 2 | -2
CCC1Oc2ccccc2N(CC(=O)NCCC2=CCCCC2)C1=O (stereo unspecified) | 0.1 | 0.6 | 41 | 89* | / | /
O=C(/C=C/c1cccs1)c1cc(F)ccc1OC(=O)N1CCOCC1 | / | / | / | / | -9 | 6
Cc1ccc(-n2ncc3c2ncn2c(C)nnc32)cc1C | 1 | 0.8 | 16 | -2 | -2 | 2
CC(=O)Nc1ccc(NC(=O)CN(c2ccccc2Cl)S(C)(=O)=O)cc1 | 0.9 | 1 | -2 | 14 | 6 | -3
COc1ccc(C)cc1S(=O)(=O)N(CC(=O)N1CCOCC1)Cc1ccccc1 | 0.3 | 0.6 | 45 | 66* | / | /
CCc1cccc(NC(=O)NC2CCCCC2)c1 | 1.1 | 1.3 | -31 | -9 | 94* | -94
CN(C)c1ccc(C(=S)N2CCOCC2)cc1Br | 0.7 | 2.4* | -142 | 30 | 2 | -1
c1coc(CNCC2OCCc3ccccc32)c1 (stereo unspecified) | 0.5 | 1.1 | -11 | 46 | 2 | -2
CCOc1ccc2nc(SCC(=O)N3CCCc4ccccc43)sc2c1 | 0.5 | 0.8 | 22 | 50 | 10 | -10
CN1C(=O)/C(=C/c2cc(N=Nc3ccccc3)ccc2O)SC1=S | 0.9 | 0.7 | 29 | 14 | 6 | -8
COc1ccc(/C=N/n2cnnc2)cc1COc1ccccn1 | 1 | 1 | 1 | 3 | 1 | 1
Nn1c(SCc2nc3ccccn3c2Br)nnc1-c1cccnc1 | 0.9 | 2.5* | -153 | 9 | 6 | -4
O=c1oc2ccccc2n1CCCOc1ccccc1 | 0 | 0.3 | 70* | 98* | / | /
CC(CCc1ccccc1)C(=O)NO (stereo unspecified) | 0.6 | 1.1 | -14 | 42 | / | /
CC/C(=C1/C(=O)CC(C)(C)C(C(=O)OC)C1=O)N1CCCC1 (stereo unspecified) | 1 | 0.9 | 6 | 4 | / | /
CCOC(=O)c1c(C)c(C(=O)N2CCN(c3cccc(Cl)c3)CC2)c(C)n1C | 0.3 | 0.3 | 74* | 67* | / | /
C=CCN=C1SCC(=O)N1S(=O)(=O)c1ccc(C)cc1 | 0.9 | 1 | 3 | 12 | 10 | -11
CC12CN3CC(C)(CN(C1)C3c1ccc(Cl)cc1Cl)C2O (stereo unspecified) | 0.9 | 0.9 | 7 | 14 | 7 | -8
COc1ccc(N2CCN(C(=O)CCNS(=O)(=O)c3cccs3)CC2)cc1 | 1.1 | 0.9 | 12 | -6 | -4 | 2
SMILES | CYP2C19 activ | CYP2C9 activ | CYP2C9 inh | CYP2C19 inh | sEH inh | sEH activator
CCn1c(C(c2ccccc2)c2ccccc2)n[nH]c1=S | 0.6 | 0.2 | 82* | 41 | 5 | -4
O=c1c(Cl)c(N2CCCCC2)cnn1-c1nc2ccccc2[nH]1 | 0.4 | 0.8 | 24 | 62* | 5 | -1
CCc1nc(SCC(=O)N2CCN(C(=O)c3ccco3)CC2)c2c3c(sc2n1)CCCC3 | 0.9 | 0.4 | 59* | 11 | / | /
Cc1ccc2nc(C)cc(Nc3ccc4c(c3)OCCO4)c2c1 | 0.8 | 0.3 | 68* | 20 | -6 | 7
CC(=O)Nc1ccc(S(=O)(=O)NCc2csc(-c3cccnc3)n2)cc1 | 1 | 1 | -3 | -4 | -8 | 12
O=C(CCN1C(=O)c2ccccc2C1=O)Nc1cc(F)ccc1F | 1 | 0.7 | 30 | -1 | 11 | -9
COc1ccccc1NC(=O)CSc1nnc(C2CCCCC2)o1 | 0.4 | 0.6 | 44 | 56* | -15 | 15
COc1cccc(-c2nnc(SCC(=O)NCc3ccc4c(c3)OCO4)n2Cc2ccco2)c1 | 0.7 | 0.3 | 72* | 32 | 10 | -7
CCOC(=O)COn1c(-c2cccc(Cl)c2)nc2ccc([N+](=O)[O-])cc21 | 1 | 1 | 3 | -3 | 18 | -18
CC(=O)c1cccc(NS(=O)(=O)N(C)C)c1 | 1.1 | 1.2 | -18 | -12 | 2 | 0
CC(C)CCn1c(SCCc2ccccc2)nc2c1c(=O)[nH]c(=O)n2C | 0.5 | 0.1 | 93* | 50* | 11 | -12
CC(=O)Nc1cccc(NC(=O)CCCC(=O)O)c1 | 1 | 1 | 3 | 3 | 7 | -4
CCn1c(SCC(=O)Nc2cc(OC)ccc2OC)nnc1C1CCCCC1 | 0.3 | 1.1 | -11 | 69* | -2 | -1
CC/C(C)=C1\SC(N2CCOCC2)=NC1=O | 1 | 1 | 2 | 4 | 5 | -6
CCn1c(SC(C)C(=O)NC2CCCc3ccccc32)nnc1-c1cccs1 (stereo unspecified) | 0.1 | 0.1 | 86* | 89* | -6 | 2
Cn1c(=O)oc2cc(S(=O)(=O)N3CCc4ccccc4C3)ccc21 | 0.5 | 0.9 | 8 | 52* | 23 | -19
CCOC(=O)c1c(NS(=O)(=O)c2ccc(Br)cc2)sc2c1CCC2 | / | / | / | / | 6 | -1
Cc1ccc(O)c(Sc2cc(C)ccc2O)c1 | 0 | 0 | 96* | 97* | 2 | 2
Cc1ccn2cc(CCNS(=O)(=O)c3ccc4c(c3)OCCO4)nc2c1 | 0.2 | 1.4 | -42 | 79* | 2 | -4
Cc1nn(C(C)CC(=O)O)c(C)c1Br (stereo unspecified) | 1.1 | 1 | -1 | -9 | -1 | -2
CC(OC(=O)c1nsc(Cl)c1Cl)C(=O)NCc1ccco1 (stereo unspecified) | 0.3 | 0.4 | 56* | 67* | -14 | 14
CC(C)OP(=O)(OC(C)C)C(NC(=O)c1ccc(Br)cc1)c1ccccc1 (stereo unspecified) | 0.5 | 0.6 | 41 | 50 | / | /
COC(=O)CSc1nnc(-c2cccs2)n1-c1ccc(Cl)cc1 | 0.2 | 0.6 | 44 | 81* | -3 | 1
O=C(Nc1cccc2ccccc12)N1CCOCC1 | 1 | 1 | -1 | -3 | -7 | 8
COc1cccc(C(=O)NC(=S)Nc2ccc3c4c(cccc24)CC3)c1 | 1 | 2* | -97 | -2 | 1 | 3
CC(C(=O)O)N1C(=O)CSc2ncccc21 (stereo unspecified) | 1 | 1 | -3 | -4 | 7 | -7
